Source: PubChem BioAssay (National Center for Advancing Translational Sciences (NCATS))
Pf growth 96h: Primary qHTS for delayed death inhibitors of the malarial parasite plastid, 96 hour incubation; P. falciparum luciferase reporter growth, 96 h; Potency, µM (highest dose often 28.7 µM), for inactives: at the top dose activity change, negative = inhibition, usual class: inhibitors; 320,000 compounds, 6.9% hits; also: potency is read from the fitted curve at half-maximal effect; % is scaled to controls: 0 for no effect and ±100 for the full control effect
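96 h incubation, 37 C, 5% CO2, of luciferase-reporter P. falciparum-infected RBCs (2% hematocrit, 0.05% parasitemia final) with test compounds; endpoint luminescence.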
Pf growth 48h: Primary qHTS for delayed death inhibitors of the malarial parasite plastid, 48 hour incubation; P. falciparum luciferase growth in erythrocytes, 48 h; Potency, µM (highest dose often 28.7 µM), for the others: top-dose activity change, negative = inhibition, usual class: inhibitors; 310,000 compounds, 5.9% hits; also: potency is read from the fitted curve at half-maximal effect; % is scaled to controls: 0 for no effect and ±100 for the full control effect
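Growth was read as firefly luciferase luminescence after a 48 h, 37 C, 5% CO2 exposure of compounds to reporter-bearing P. falciparum cultures (0.1% parasitemia, 2% hematocrit final) in Albumax-supplemented RPMI 1640.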
Shiga inhibitor: A qHTS for Small Molecule Inhibitors of Shiga Toxin | Vero cells, Shiga toxin protein synthesis inhibition reporter | inhibition, % at 38.7 µM | 290,000 compounds, 9.2% hits; in the data active = inhibition mostly above about 28%, no sharp cut-off; inactive = mostly below about 43%; also: 0% is about no effect
NS1 function inh: qHTS Assay for Inhibitors of Influenza NS1 Protein Function; Potency, µM (series often up to 46.1 µM), for the others: at the highest dose activity, positive = more growth; 270,000 compounds, 0.4% hits; calls by dose curve; also: potency is read from the fitted curve at half-maximal effect; actives are rising curves; nearly all actives have a fitted effect of over 50% in size
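Compounds were scored for reversing the slow growth caused by influenza A NS1 in S. cerevisiae, measured by optical density at 600 nm. Assay medium contained 2% galactose at pH 6.0; NS1-free yeast of the same strain were the positive control.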
CHX counter: Cycloheximide Counterscreen for Small Molecule Inhibitors of Shiga Toxin; cell reporter, cycloheximide protein synthesis inhibition counterscreen; max response, %; 300,000 compounds, 12% hits; AID 2314, 2010; in the data active = max response mostly above about 13%, no sharp cut-off; inactive = mostly below about 14%; also: read at 38.3 µM for the half of the compounds with a filed dose; 0% is about no effect
SARS PLP yeast: qHTS of Yeast-based Assay for SARS-CoV PLP. S. cerevisiae expressing SARS-CoV PLpro, growth rescue. Potency, µM (titrated, usually from 32.9 µM), for the others: at the top dose activity, positive = growth rescue, actives largely listed as activators. 330,000 compounds, 0.19% hits. AID 485353, 2010; calls by dose curve; also: potency is read from the fitted curve at half-maximal effect; 0% is about no effect; nearly all actives have a fitted effect of over 55% in size
* hit, by the source's call; i = inactive; ? = inconclusive; nt = no result shown; + = active, no number; ! = not confirmed by another sample; [ ] = another dose, or the depositor's remark. Rows were chosen to be rich in hits. Some 21% of all compounds tested hit in one or more screens of this group. Unless noted, calls follow the shape of the dose curve; as a rule, active = well fitted inhibition curve with a large enough effect; inconclusive = small, poorly fitted or top-dose-only effect, or another doubt; inactive = no such curve, though single readings can be large or run the other way.

SMILES	Pf growth 96h	Pf growth 48h	Shiga inhibitor	NS1 function inh	CHX counter	SARS PLP yeast
COCCCN(Cc1ccco1)C(=O)CSc1nc2ncccc2[nH]1	13µM*	3%	10	9%	1	-1%
O=C(COC(=O)CCCN=C1NS(=O)(=O)c2ccccc21)NNC(=O)c1ccccc1	23%	1%	nt	nt	nt	nt
CCC1CN(C(=O)N2CCC(C(=O)NCc3ccc(C)o3)CC2)c2ccccc2O1 (stereo not drawn)	9.3µM*	-4%	-8	3%	-7	2%
O=S(=O)(Nc1ccc(N2CCOCC2)cc1)c1ccc(F)cc1	-25%	18%	24	0%	1	0%
Cc1cccc(-c2noc(Cc3ccc(Cl)cc3)n2)c1	?	63%	96	-13%	40*	-7%
N#C/C(=C/c1cn(-c2ccccc2)nc1-c1cccc(OCc2ccccc2)c1)C(=O)NCCCn1ccnc1	2.1µM*	4.7µM*	2	?	-2	-21%
COc1ccc(C2c3ccc(O)cc3Oc3ncn4nc(-c5ccco5)nc4c32)cc1OC (stereo not drawn)	-2%	?	8	2%	8	1%
Cc1cc(C)nc(SCc2nc3ncccn3c2Br)n1	4.1µM*	8.3µM*	6	-8%	-6	-5%
COc1ccc(C(=O)c2c(C)n(CCN3CCOCC3)c3ccccc23)cc1	12µM*	-15%	nt	nt	nt	nt
O=c1oc2ccc(Cl)cc2nc1/C=C(\O)c1ccco1	15µM*	?	41*	-53%	25*	-5%
Cc1cc(C)c(NC(=O)CN)c(C)c1	0%	-3%	7	1%	1	0%
COc1ccc(N2CCN(CCCNC(=O)Cn3c(=O)c4cccn4c4ccccc43)CC2)cc1	?	-20%	2	5%	-1	?
Cc1cccc(NNC(=S)Nc2c(C)cccc2C)c1	2%	?	-17	-53%	-3	12%
CCN(CC(=O)NCc1cccs1)C(=O)c1cccc(S(=O)(=O)NCc2ccccc2)c1	4%	?	nt	nt	nt	1%
CC(=O)Oc1cccc(/C=C2\Sc3ccccc3C2=O)c1	1%	-23%	51*	-8%	28*	-1%
COc1c(C)cc(C(=O)C2CCCN(S(=O)(=O)N(C)C)C2)cc1C (stereo not drawn)	2.9µM*	-15%	nt	-10%	4	1%
Cn1cccc1C(=O)OCC(=O)c1c[nH]c2ccccc12	nt	nt	nt	nt	nt	-4%
O=C(Nc1ccccc1Cl)C1CCCN(c2ncnc3c2nc2n3CCCCC2)C1 (stereo not drawn)	6.6µM*	?	-4	-39%	-2	0%
Cc1ccc(NC(=S)Nc2nc(CC(=O)Nc3ccccc3)cs2)cc1	42%	-2%	15	14%	14*	5%
Cc1cc(N2CCN(c3ccc(C(F)(F)F)cc3[N+](=O)[O-])CC2)c2ccccc2n1	7.4µM*	13µM*	-2	-16%	-3	1%
CCOCCCn1c(=NC(C)=O)c(C#N)cc2c(=O)n3cccc(C)c3nc21	?	67%	-7	2%	3	0%
O=C(Nc1cccc(C(=O)Nc2ccc(Br)cc2)c1)c1ccccc1	40%	11%	25	-1%	16*	-2%
Clc1ccccc1-c1nnc(-c2ccc3c(c2)OCO3)o1	?	i	93*	nt	29*	-5%
COc1cccc2cc(C(=O)Oc3ccccc3)c(=O)oc12	13µM*	6%	-14	-8%	-2	-7%
O=C1C2C(C(=O)N1/N=C/c1cccc([N+](=O)[O-])c1)C1C=CC2C12CC2 (stereo not drawn)	106%	99%	75*	-22%	52*	-7%
SMILES	Pf growth 96h	Pf growth 48h	Shiga inhibitor	NS1 function inh	CHX counter	SARS PLP yeast
Cc1ccc(C2=N/C(=C\N(C)C)C(=O)O2)cc1	114%	nt	75*	-8%	40*	-2%
O=C(O)c1ccccc1NC(=O)C1CCCO1 (stereo not drawn)	89%	6%	-29	6%	23	nt
CN(CCOc1ccc(Cl)cc1)C(=O)c1cc(-c2ccco2)nc2ccccc12	?	?	nt	nt	nt	4%
Cc1ccc2cc(CN(CC3CCCO3)C(=S)Nc3ccccc3)c(=O)[nH]c2c1C (stereo not drawn)	-5%	10µM*	-4	?	-2	-4%
CCN(CC)CCn1c2c(c(SCC(=O)Nc3ccccc3Cl)nc1=O)CCCC2	?	-27%	nt	nt	nt	-1%
COCCN(C(=S)Nc1c(C)cccc1C)C(C)c1ccco1 (stereo not drawn)	14%	-5%	-7	1%	6	4%
COc1cccc(C(=O)C[n+]2cccc3cc(OC)ccc32)c1	?	10µM*	nt	nt	nt	-1%
O=C(CN1CCCN(Cc2ccc(F)cc2Cl)C1=O)NC1CCCCCCC1	?	?	8	14%	16	-1%
COc1cc(CCN2C(=O)c3cccc4cccc(c34)C2=O)c(S(=O)(=O)NCCO)cc1OC	?	?	30	2%	0	3%
CC(=O)Nc1cccc(NC(=O)Nc2ccc(F)cc2F)c1	40%	3%	31	nt	10	3%
COCCn1c(C)cc(C(=O)COC(=O)c2cccnc2SC)c1C	nt	nt	nt	nt	nt	-4%
Brc1cccc(Nc2nc(-c3cccnc3)cs2)c1	102%	0%	nt	-52%	25*	-13%
CCC(CC)C(=O)c1c[nH]c(C(=O)NCc2cccnc2)c1	59%	-10%	-6	nt	9	0%
Cn1nc(-c2ccccc2)cc1NC(=O)Nc1ccccc1F	50%	60%	57	1%	36*	0%
c1ccc(CCNCC2COc3ccccc3O2)cc1 (stereo not drawn)	5%	nt	28*	-4%	19*	0%
Cc1nc(-c2ccc(F)cc2)c(CC(=O)N2CCN(S(=O)(=O)c3cccc(F)c3)CC2)s1	?	?	nt	nt	nt	-4%
CCOC(=O)C1=C(C)NC2=C(C(=O)C(C(=O)OCC)C(c3ccc(OC)cc3)C2)C1c1ccccn1 (stereo not drawn)	9%	?	-4	-8%	-2	6%
O=C(NC1CCCCCC1)c1cccc(N2CCCC2=O)c1	44%	181%	33*	3%	46*	0%
Cc1cccc(C)c1NC(=O)C1=C(O)c2ccccc2N(C)S1(=O)=O	-11%	?	-2	8%	2	-5%
CCn1c(-c2c[nH]c3ccccc23)n[nH]c1=S	nt	20%	-3	-14%	-3	1%
COC(=O)C1=C(C)N(Cc2ccccc2)C(=NCC2CC2)N[C@H]1c1ccccc1	24%	9.3µM*!	-6	-2%	-3	-7%
COc1ccc(-c2nnc(NC(=O)c3cccs3)s2)c(OC)c1	45%	78%	1	0%	10	0%
CCOC(=O)c1cnc(-n2nc(C)cc2C)nc1Nc1ccc2c(c1)OCO2	15µM*	12%	-25	-45%	2	5%
O=C(CSC1=NS(=O)(=O)c2cc(F)ccc2N1)NCc1ccc(F)cc1	-12%	?	nt	nt	nt	0%
Cc1cc2cc(CN(CCN3CCOCC3)C(=O)Nc3ccccc3F)c(=O)[nH]c2cc1C	nt	9.3µM*	-9	-5%	-2	3%
CCCOC(=O)C1=C(C)OC23OC(N)=C(C#N)C12C(=O)c1ccccc13 (stereo not drawn)	-19%	?	9	8%	12	6%
